The values that follow come from PubChem BioAssay (Tox21).

A short description of assay [1]: qHTS assay to identify small molecule agonists of the androgen receptor (AR) signaling pathway in the presence of an antagonist - cell viability counter screen (AID 1259379). Also: nearly all actives have a fitted effect of over 25% in size. Also: potency is read from the fitted curve at half-maximal effect.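 As to activity change, negative = cytotoxicity: MDA-kb2 human breast cancer cells carrying an MMTV luciferase reporter; series mostly up to about 92 µM.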 The procedure, abridged:
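A CellTiter-Fluor read-out measured viability of MDA-kb2 reporter cells (MMTV promoter with AR and GR response elements). Treatment: nilutamide 3.0uM final with compounds at 15 concentrations, 16 hr, 37C, 0% CO2.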

A short description of assay [2]: qHTS assay to identify small molecule agonists of the estrogen receptor beta (ER-beta) signaling pathway - cell viability counter screen (AID 1259380). Also: nearly all actives have a fitted effect of over 30% in size. Also: potency is read from the fitted curve at half-maximal effect. The procedure, abridged: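 Cells used were ER-beta-UAS-bla HEK293T in medium with 2% charcoal-stripped FBS. They were treated for 16 hr at 37C. Viability came from CellTiter-Glo luminescence.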
In general terms: Quantitative high-throughput screening tests each substance at several concentrations.

Assay [3] in a line: qHTS assay to identify small molecule antagonists of the estrogen receptor beta (ER-beta) signaling pathway - cell viability counter screen (AID 1259382). Also: nearly all actives have a fitted effect of over 55% in size. Also: potency is read from the fitted curve at half-maximal effect. As to activity change, negative = cytotoxicity: series mostly up to about 92 µM. The procedure, abridged: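 Agonist-stimulated (1nM E2) ER-beta-UAS-bla HEK293T cells are incubated with library compounds for 16 hr at 37C. Cell viability is then assessed in the reporter-assay wells by adding CellTiter-Glo and reading luminescence after 30 min.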

The target of assay [4] is Estrogen receptor (Homo sapiens) (UniProt P03372). Kind of assay: qHTS assay to identify small molecule agonists of the estrogen receptor alpha (ER-alpha) signaling pathway in the presence of an antagonist (AID 1259383; calls by dose curve; also: nearly all actives have a fitted effect of over 15% in size; also: potency is read from the fitted curve at half-maximal effect; as to activation: top concentration of the series differs between compounds). The procedure, abridged:
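Using VM7Luc4E2 cells seeded 24hr before treatment, antagonist ICI-182,780 (10.0nM final) was added, followed by compounds at 15 concentrations. Plates incubated 22hr; ONE-Glo luminescence quantified reporter activity.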

The nature of assay [5]: qHTS assay to identify small molecule agonists or antagonists of the thyroid stimulating hormone receptor (TSHR) signaling pathway - wild type cell line counter screen (AID 1259384; calls by dose curve). In outline: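 Wild-type Hek293 cells, 800/well, 18 h at 37C, then compound with Ro20-1724 for 30 min RT. cAMP by HTRF (cAMP-d2/anti-cAMP cryptate), 1 h RT, fluorescence read. 15 concentrations, triplicates.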

In assay [6] the target is Thyrotropin receptor (Homo sapiens) (UniProt P16473). Kind of assay: qHTS assay to identify small molecule antagonists of the thyroid stimulating hormone receptor (TSHR) signaling pathway (AID 1259385; calls by dose curve; also: nearly all actives have a fitted effect of over 20% in size). In outline: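 TSHR-HEK293 cells (800/well) plated 18 h, then compounds with Ro20-1724 and TSH at 1.5 ng/mL final, 30 min at room temperature. cAMP quantified by HTRF (cAMP-d2/anti-cAMP-cryptate, 1 h); 15 concentrations in triplicate.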
Sequence of Thyrotropin receptor (Homo sapiens) (P16473 whole entry, looked up): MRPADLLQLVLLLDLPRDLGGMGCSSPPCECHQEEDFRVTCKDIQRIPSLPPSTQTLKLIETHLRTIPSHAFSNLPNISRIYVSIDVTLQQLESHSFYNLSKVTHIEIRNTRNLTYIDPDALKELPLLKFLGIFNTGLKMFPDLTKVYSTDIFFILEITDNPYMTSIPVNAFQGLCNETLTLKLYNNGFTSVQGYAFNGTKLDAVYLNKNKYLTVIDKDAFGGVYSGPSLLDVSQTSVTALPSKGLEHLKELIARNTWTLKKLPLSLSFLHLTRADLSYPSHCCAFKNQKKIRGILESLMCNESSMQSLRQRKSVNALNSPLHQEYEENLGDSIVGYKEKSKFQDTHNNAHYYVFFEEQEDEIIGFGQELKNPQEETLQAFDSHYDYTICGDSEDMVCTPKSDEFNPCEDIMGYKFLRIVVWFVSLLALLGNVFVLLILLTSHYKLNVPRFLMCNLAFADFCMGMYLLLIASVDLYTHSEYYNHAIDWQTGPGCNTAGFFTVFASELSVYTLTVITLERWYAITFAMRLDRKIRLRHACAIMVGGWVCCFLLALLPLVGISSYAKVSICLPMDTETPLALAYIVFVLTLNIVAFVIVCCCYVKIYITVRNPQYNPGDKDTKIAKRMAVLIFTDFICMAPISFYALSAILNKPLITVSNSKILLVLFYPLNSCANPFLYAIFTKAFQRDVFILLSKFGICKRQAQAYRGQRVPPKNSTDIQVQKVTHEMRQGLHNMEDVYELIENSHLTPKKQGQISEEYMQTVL

Assay [7] in a line: qHTS assay to identify small molecule agonists of the estrogen receptor alpha (ER-alpha) signaling pathway in the presence of an antagonist - cell viability counter screen (AID 1259386).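 Also: cells exposed to compounds for 22 h at 37 °C before the viability read; nearly all actives have a fitted effect of over 30% in size.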 Also: potency is read from the fitted curve at half-maximal effect. As to activity change, negative = cytotoxicity: series mostly up to about 92 µM. The procedure, abridged: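 ICI-182,780 at 10.0nM final accompanies the compound titration (15 concentrations, 22hr, 37C) on VM7Luc4E2 cells. The CellTiter-Fluor fluorescence readout runs in the same wells as the luciferase assay.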

For assay [8], the target named is Progesterone receptor (Homo sapiens) (UniProt P06401). Kind of assay: qHTS assay to identify small molecule agonists of the progesterone receptor (PR) signaling pathway (AID 1346784; calls by dose curve; also: nearly all actives have a fitted effect of over 30% in size). In outline:
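Compounds were tested for PR agonism in HEK 293T cells bearing a beta-lactamase gene under UAS control. Treatment lasted 16 hr at 37C; signal came from fluorescence of a FRET substrate.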

Assay [9] shares this target. Kind of assay: qHTS assay to identify small molecule antagonists of the progesterone receptor (PR) signaling pathway (AID 1346795; active = well fitted inhibition curve with a large enough effect in the signal ratio in the repeat runs, not every such curve was filed as active; the % refers to the signal ratio). In outline:
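In HEK293T cells bearing the PR-UAS-bla reporter, compound effects on promegestone-driven (1 nM) beta-lactamase expression are assessed after 16 hr using a fluorescent FRET substrate incubated 2 hr at room temperature.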

Assay [10] in a line: qHTS assay to identify small molecule antagonists of the progesterone receptor (PR) signaling pathway - cell viability counter screen (AID 1346798). Also: nearly all actives have a fitted effect of over 50% in size. Also: potency is read from the fitted curve at half-maximal effect. As to activity change, negative = cytotoxicity: series mostly up to about 92 µM. In outline: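 Following a 4 hr attachment, PR-UAS-bla HEK293T cells in charcoal-stripped FBS medium were exposed to compounds with R5020 for 16 hr; CellTiter-Glo was added and luminescence read after 30 min at room temperature.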

Assay [11] can be described thus: qHTS assay to identify small molecule agonists of the progesterone receptor (PR) signaling pathway - cell viability counter screen (AID 1346799; calls by dose curve; also: nearly all actives have a fitted effect of over 45% in size; also: potency is read from the fitted curve at half-maximal effect). The procedure, abridged: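 Here, 3,000 PR-UAS-bla HEK293T cells per well were treated with compounds for 16 hr after a 6 hr preincubation at 37C and 5% CO2; cell viability is the CellTiter-Glo luminescence signal.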
A short description of assay [12]: qHTS assay to identify small molecule agonists of the TGF-beta/Smad signaling pathway - cell viability counter screen (AID 1346829). Also: top concentration of the series differs between compounds; nearly all actives have a fitted effect of over 45% in size. In outline: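 Tox21 qHTS format: SBE-bla HEK 293T cells treated with DMSO-dissolved compounds for 5 hr; CellTiter-Glo luminescence after 30 min at room temperature.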
The nature of assay [13]: qHTS assay to identify small molecule agonists of the TGF-beta/Smad signaling pathway (AID 1346859; active = well fitted activation curve with a large enough effect in the signal ratio in the repeat runs, not every such curve was filed as active; the % refers to the signal ratio; also: series mostly up to about 77 µM). The procedure, abridged:
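Each well held 4,000 SBE-bla HEK 293T cells incubated overnight before compound addition; 5 hr later the cleavable FRET substrate went on for 2 hr at room temperature, and fluorescence was read at two emissions.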

Assay [14] deals with Thyrotropin-releasing hormone receptor (Homo sapiens) (UniProt P34981). The assay can be described thus: qHTS assay to identify small molecule antagonists of the thyrotropin-releasing hormone receptor (TRHR) signaling pathway (AID 1346877; active = well fitted inhibition curve with a large enough effect in the repeat runs, not every such curve was filed as active; also: series mostly up to about 51 µM). In outline: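 Screening used HEK293 cells engineered with TRHR, with a brief 5 min room-temperature compound exposure preceding addition of TRH to 1 nM. The read-out was kinetic calcium-dye fluorescence, concentration-response from 15 doses in triplicate.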
Sequence of Thyrotropin-releasing hormone receptor (Homo sapiens) (P34981 whole entry, looked up): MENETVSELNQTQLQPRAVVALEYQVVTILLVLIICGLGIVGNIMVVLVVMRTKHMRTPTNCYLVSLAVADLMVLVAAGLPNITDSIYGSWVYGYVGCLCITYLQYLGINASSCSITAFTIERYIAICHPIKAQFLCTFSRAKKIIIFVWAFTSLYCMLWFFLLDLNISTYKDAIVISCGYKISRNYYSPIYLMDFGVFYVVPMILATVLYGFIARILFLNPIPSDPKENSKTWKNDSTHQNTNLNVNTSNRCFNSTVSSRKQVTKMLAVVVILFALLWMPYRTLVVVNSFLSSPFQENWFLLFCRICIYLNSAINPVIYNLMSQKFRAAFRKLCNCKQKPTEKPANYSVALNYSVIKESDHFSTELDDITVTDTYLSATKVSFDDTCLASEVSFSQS

The target is the same in assay [15]. Kind of assay: qHTS assay to identify small molecule agonists of the thyrotropin-releasing hormone receptor (TRHR) signaling pathway (AID 1346891; calls by dose curve; also: potency is read from the fitted curve at half-maximal effect; as to activation: series mostly up to about 58 µM). The procedure, abridged:
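Screening of agonists relied on calcium signalling in HEK293 cells expressing human TRHR: dye loading 2 h at 37 °C preceded compound addition and a 3-min fluorescence time course.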

Assay [16] in a line: Human pregnane X receptor (PXR) small molecule agonists, qHTS cell viability counter screen (AID 1346977). Also: nearly all actives have a fitted effect of over 50% in size. Also: potency is read from the fitted curve at half-maximal effect. The procedure, abridged:
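Tox21 qHTS format; PXR-Luc HepG2, 2,000/well, charcoal-stripped FBS 5%. Cpd exposure 24hr. Read: CellTiter-Fluor fluorescence, multiplexed with luciferase.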

A short description of assay [17]: qHTS assay to identify small molecule antagonists of the TGF-beta/Smad signaling pathway - cell viability counter screen (AID 1346824). Also: nearly all actives have a fitted effect of over 50% in size. In outline:
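SBE-bla HEK 293T cells, incubated overnight, then compound plus 0.25 ng/mL TGF-beta1 (stock added) for 5 hr at 37 C. Viability was read in the same wells by CellTiter-Glo luminescence after 30 min at room temperature.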

Assay [18] has as its target Androgen receptor (Homo sapiens) (UniProt P10275). The assay can be described thus: qHTS assay to identify small molecule agonists of the androgen receptor (AR) signaling pathway in the presence of an antagonist (AID 1259381; calls by dose curve; also: nearly all actives have a fitted effect of over 15% in size; also: potency is read from the fitted curve at half-maximal effect). In outline: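 Using human MDA-kb2 cells with an MMTV promoter–luciferase construct (AR and GR response elements), agonist activity is scored under 3.0uM nilutamide (final) co-treatment; 16hr incubation, 37C, luminescence readout via ONE-Glo.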

Where “and” joins values, the source holds several entries; their conditions need not be identical. Equal values may be shown once. Records with an inconclusive call do not appear. A structure can be active in one record and inactive in another. Calls of active or inactive are those of the source. Unless noted, calls follow the shape of the dose curve; as a rule, active = well fitted curve in the direction sought with a large enough effect in the repeat runs; inconclusive = weak or mixed curves; inactive = no such curve, though single readings can be large; an effect the other way counts as inactive or inconclusive.
% is scaled to controls: 0 for no effect and ±100 for the full control effect.

Sequence of Androgen receptor (Homo sapiens) (P10275 whole entry, looked up): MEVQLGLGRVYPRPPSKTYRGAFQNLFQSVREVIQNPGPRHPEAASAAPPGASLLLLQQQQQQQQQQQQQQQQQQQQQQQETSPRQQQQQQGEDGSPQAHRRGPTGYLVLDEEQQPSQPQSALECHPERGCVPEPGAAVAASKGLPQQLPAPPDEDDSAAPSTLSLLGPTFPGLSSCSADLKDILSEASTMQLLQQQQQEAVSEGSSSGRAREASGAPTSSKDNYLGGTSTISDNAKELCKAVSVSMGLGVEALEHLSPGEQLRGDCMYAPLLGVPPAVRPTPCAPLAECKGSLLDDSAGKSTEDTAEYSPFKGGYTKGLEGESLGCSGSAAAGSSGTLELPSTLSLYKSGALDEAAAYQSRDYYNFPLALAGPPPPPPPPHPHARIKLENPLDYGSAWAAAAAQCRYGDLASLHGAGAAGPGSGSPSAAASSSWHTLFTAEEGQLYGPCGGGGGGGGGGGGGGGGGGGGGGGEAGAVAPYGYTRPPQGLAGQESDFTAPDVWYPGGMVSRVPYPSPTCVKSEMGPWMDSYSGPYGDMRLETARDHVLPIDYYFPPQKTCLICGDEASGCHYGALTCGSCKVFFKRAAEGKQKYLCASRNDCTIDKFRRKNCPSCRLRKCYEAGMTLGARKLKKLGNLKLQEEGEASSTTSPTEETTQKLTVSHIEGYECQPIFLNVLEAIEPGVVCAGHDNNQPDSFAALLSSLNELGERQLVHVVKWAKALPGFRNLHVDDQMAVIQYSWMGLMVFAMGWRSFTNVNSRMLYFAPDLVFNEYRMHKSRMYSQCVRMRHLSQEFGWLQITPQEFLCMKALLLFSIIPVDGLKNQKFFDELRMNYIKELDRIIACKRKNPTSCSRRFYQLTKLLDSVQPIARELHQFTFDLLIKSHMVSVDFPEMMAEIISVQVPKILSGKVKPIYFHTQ
Sequence of Estrogen receptor (Homo sapiens) (P03372 whole entry, looked up): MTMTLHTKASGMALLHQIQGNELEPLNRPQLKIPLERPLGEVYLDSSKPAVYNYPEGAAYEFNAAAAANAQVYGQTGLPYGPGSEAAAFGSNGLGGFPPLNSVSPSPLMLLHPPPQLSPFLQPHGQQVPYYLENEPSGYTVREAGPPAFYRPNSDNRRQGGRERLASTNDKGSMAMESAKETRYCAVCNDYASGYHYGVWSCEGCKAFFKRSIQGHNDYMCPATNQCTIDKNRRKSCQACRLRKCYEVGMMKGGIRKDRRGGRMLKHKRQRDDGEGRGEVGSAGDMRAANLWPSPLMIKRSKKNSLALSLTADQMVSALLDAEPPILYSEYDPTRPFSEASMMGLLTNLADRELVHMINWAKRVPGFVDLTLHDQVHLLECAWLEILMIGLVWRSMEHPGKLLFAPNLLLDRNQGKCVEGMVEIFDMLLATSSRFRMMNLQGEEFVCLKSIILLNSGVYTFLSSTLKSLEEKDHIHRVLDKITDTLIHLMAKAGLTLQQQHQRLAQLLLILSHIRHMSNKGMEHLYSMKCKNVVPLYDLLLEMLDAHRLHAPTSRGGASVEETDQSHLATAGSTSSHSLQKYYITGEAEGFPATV
Sequence of Progesterone receptor (Homo sapiens) (P06401 whole entry, looked up): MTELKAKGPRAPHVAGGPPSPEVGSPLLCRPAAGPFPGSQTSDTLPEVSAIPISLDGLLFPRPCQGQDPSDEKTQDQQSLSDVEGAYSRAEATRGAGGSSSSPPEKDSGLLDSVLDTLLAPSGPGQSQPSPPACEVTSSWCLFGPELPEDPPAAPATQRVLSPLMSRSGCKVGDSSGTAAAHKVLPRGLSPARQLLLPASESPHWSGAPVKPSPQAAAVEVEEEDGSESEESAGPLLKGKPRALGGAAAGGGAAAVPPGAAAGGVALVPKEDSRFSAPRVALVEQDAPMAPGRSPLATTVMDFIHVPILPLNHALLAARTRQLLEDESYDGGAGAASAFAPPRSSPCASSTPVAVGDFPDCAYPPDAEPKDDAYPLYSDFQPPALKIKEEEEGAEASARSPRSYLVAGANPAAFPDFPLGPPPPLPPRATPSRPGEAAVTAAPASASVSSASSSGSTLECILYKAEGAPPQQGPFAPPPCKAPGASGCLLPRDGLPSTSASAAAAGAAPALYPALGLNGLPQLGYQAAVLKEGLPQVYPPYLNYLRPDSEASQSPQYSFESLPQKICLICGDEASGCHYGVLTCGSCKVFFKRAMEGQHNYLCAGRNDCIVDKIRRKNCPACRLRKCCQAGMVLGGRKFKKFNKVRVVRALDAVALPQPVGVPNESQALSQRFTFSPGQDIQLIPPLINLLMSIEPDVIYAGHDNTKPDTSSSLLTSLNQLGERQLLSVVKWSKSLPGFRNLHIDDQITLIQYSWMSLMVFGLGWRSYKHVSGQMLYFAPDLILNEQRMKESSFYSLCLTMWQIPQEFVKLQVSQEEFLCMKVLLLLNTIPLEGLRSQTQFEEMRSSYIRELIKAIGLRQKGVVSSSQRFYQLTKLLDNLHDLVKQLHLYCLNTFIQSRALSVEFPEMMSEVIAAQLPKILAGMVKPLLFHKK

As for `CC12CCC(CC1)C(C)(C)O2`, the Potency entry in assay [1], in [2], in assay [3], in assay [4], in assay [5] and in assay [6] was “inactive” each time. Besides, the Potency result in assay [7], in [8], in assay [9], in assay [10], in [11] and in assay [12] was “inactive” throughout. In addition, the Potency entry in assay [14], in [15] and in assay [16] was “inactive” each time. Moreover, the compound was classed as inactive in assay [13].

`COc1ccc(CN(CCN(C)C)c2ccccn2)cc1`: the Potency result in assay [1], in [3], in assay [7], in assay [8], in [9] and in assay [10] was “inactive” in each case. Moreover, the Potency entry in assay [17], in assay [12], in assay [14], in assay [15] and in assay [16] was “inactive” each time. Besides, the Potency was 50.2 µM (active) and inactive in assay [2]; 42.8 µM (active) and 28.2 µM (active) and inactive in assay [11]. Further, the compound was classed as inactive in assay [13].

As for `CC(=O)Nc1c(I)c(NC(C)=O)c(I)c(C(=O)O)c1I`, the Potency entry in assay [1], in assay [2], in assay [3], in [5], in [6] and in assay [7] was “inactive” each time. In addition, the Potency entry in [8], in assay [9], in assay [10], in [11], in assay [12] and in [16] was “inactive” in each case. Moreover, in [13], the compound was classed as inactive.

As for `COc1ccc2c(c1)c(CC(=O)O)c(C)n2C(=O)c1ccc(Cl)cc1`, the Potency result in assay [1], in assay [18], in assay [3], in [4], in assay [5] and in assay [6] was “inactive” in each case. Further, the Potency result in assay [7], in assay [8], in [9], in assay [10], in [11] and in [12] was “inactive” throughout. The Potency entry in assay [16] was “inactive”.

Consider `CN(C)C(=S)SC(=S)N(C)C`, for which the Potency in assay [1] is 3.96 µM (active) and inactive; in assay [2], 1.25 µM (active) and 2.17 µM (active) and 1.06 µM (active); in assay [3], 1.37 µM (active) and 1.88 µM (active); in assay [7], 35.3 µM (active) and 3.06 µM (active) and inactive; in assay [10], 994 nM (active) and 969 nM (active) and 750 nM (active); in [11], 2.22 µM (active) and 1.22 µM (active) and 266 nM (active). In addition, in assay [16], the Potency was 7.08 µM (active) and 545 nM (active) and 2.66 µM (active). Also, the Potency result in assay [5], in assay [6], in [8], in assay [12], in assay [14] and in assay [15] was “inactive” in each case. Moreover, the call in assay [13] was inactive.

As for `Nc1ccc2c(c1)CN1C(=O)c3ccccc3C1=N2`, the Potency is 5.8 µM (active) in assay [2], 0.231 µM (active) in [18], 0.092 µM (active) in assay [4] and 8.27 µM (active) in assay [15]. Besides, the cAMP activity change in assay [5] is -1.34% [at 18.9 µM, stronger effect = higher value] (inactive). For the same compound, the activation in assay [8] is -0.634% [at 19 µM] (inactive). In assay [9], the activity change, negative = inhibition is -14.5% [at 18.9 µM] (inactive). Also, the values for the activity change, negative = cytotoxicity in assay [10] and in assay [11] were -15.2% [at 18.9 µM] (inactive) and -25.1% [at 19 µM] (inactive), respectively. In assay [14], the activity, negative = inhibition was -0.792% [at 10.5 µM] (inactive).

For the compound `F[B-](F)(F)F`, the Potency entry in assay [1], in [3], in assay [5], in assay [6], in assay [7] and in assay [8] was “inactive” each time. Also, the Potency entry in [9], in assay [10], in assay [11], in assay [12], in assay [14] and in [15] was “inactive” throughout. For the same compound, the Potency result in assay [16] is “inactive”. The Potency entry in assay [2] was “inactive and 62 µM (active)”. In assay [13], the compound was classed as inactive.
